Pf growth 48h = Primary qHTS for delayed death inhibitors of the malarial parasite plastid, 48 hour incubation; AID 504832, 2011; Potency, µM (highest dose often 28.7 µM), without a hit: at the highest dose activity change, negative = inhibition, actives largely listed as inhibitors; actives 5.9% (n = 310,000); P. falciparum luciferase growth in erythrocytes, 48 h; note: potency is the fitted concentration of half-maximal effect; % is set by controls: 0 for no effect and ±100 for the full control effect
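Compounds are pin-transferred into medium, infected erythrocytes (2% hematocrit, 0.1% parasitemia final) are added, and plates sit one parasite generation at 37 C in 5% CO2. Detection reagent is then added and luminescence measured.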
Cycloheximide cs = Cycloheximide Counterscreen for Small Molecule Inhibitors of Shiga Toxin | cell reporter, cycloheximide protein synthesis inhibition counterscreen | max response, % | actives 12% (n = 300,000) | AID 2314, 2010; in the data active = max response mostly above about 13%, no sharp cut-off; inactive = mostly below about 14%; note: read at 38.3 µM for the half of the compounds with a filed dose; 0% is about no effect
Pf growth 96h = Primary qHTS for delayed death inhibitors of the malarial parasite plastid, 96 hour incubation. P. falciparum luciferase reporter growth, 96 h. Potency, µM (highest dose often 28.7 µM), inactives show top-dose activity change, negative = inhibition, hits mostly inhibitors. actives 6.9% (n = 320,000); note: potency is the fitted concentration of half-maximal effect; % is set by controls: 0 for no effect and ±100 for the full control effect
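Two parasite generations (96 h, 37 C, 5% CO2) of compound exposure in infected erythrocytes (0.05% parasitemia, 2% hematocrit). Luciferase-reporter P. falciparum; decreased luminescence indicates inhibited growth, aimed at apicoplast-acting delayed death.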
Shiga toxin inh = A qHTS for Small Molecule Inhibitors of Shiga Toxin | Vero cells, Shiga toxin protein synthesis inhibition reporter | inhibition, % at 38.7 µM | actives 9.2% (n = 290,000); in the data active = inhibition mostly above about 28%, no sharp cut-off; inactive = mostly below about 43%; note: 0% is about no effect
NS1 inh = qHTS Assay for Inhibitors of Influenza NS1 Protein Function. Potency, µM (series often up to 46.1 µM), for inactives: top-dose activity, positive = more growth. actives 0.4% (n = 270,000). AID 2326, 2010; calls by dose curve; note: potency is the fitted concentration of half-maximal effect; actives are rising curves; nearly all actives have a fitted effect of over 50% in size
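In this qHTS, NS1 from influenza A is expressed in budding yeast, where it slows growth. Cells are switched from glucose to 2% galactose medium (pH 6.0, -URA), treated with compound, and growth recovery is read at OD600.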
SARS PLP yeast = qHTS of Yeast-based Assay for SARS-CoV PLP. S. cerevisiae expressing SARS-CoV PLpro, growth rescue. Potency, µM (highest dose often 32.9 µM), inactives show top-dose activity, positive = growth rescue, most hits filed as activators. actives 0.19% (n = 330,000). AID 485353, 2010; calls by dose curve; note: potency is the fitted concentration of half-maximal effect; 0% is about no effect; nearly all actives have a fitted effect of over 55% in size
Numbers without * were called inactive; ? = inconclusive; . = no result shown; + = active, no number. A selection: hits, their analogues and other compounds. The true share with any hit is near 21%. Unless noted, calls come from the whole dose curve; as a rule, active = well fitted inhibition curve with a large enough effect; inconclusive = small, poorly fitted or top-dose-only effect, or another doubt; inactive = no such curve, though single readings can be large or run the other way.

SMILES	Pf growth 48h	Cycloheximide cs	Pf growth 96h	Shiga toxin inh	NS1 inh	SARS PLP yeast
CC1CN(c2nc3ccccn3c(=O)c2C=O)CC(C)O1 (stereo not drawn)	20.1%	-3.5	11.7µM*	22.6	4.4%	0.1%
Cc1cc(/C=C(\C#N)C(=O)NCC2CCCO2)c(C)n1-c1ccc(Cl)cc1 (stereo not drawn)	10.4µM*	25.5*	10.4µM*	64.5*	-1.5%	-6.1%
O=C(CCC1CCCCC1)NCc1ccc(F)cc1	45.2%	23.3*	?	+	-2.0%	7.4%
COCc1c(C(=O)N2CCc3ccccc32)oc2ccccc12	-1.2%	13.9	-5.4%	69.6*	-21.9%	-33.5%
CCN(CC)C(=O)CSc1nc2c(sc(=S)n2-c2ccccc2)c(=O)n1-c1ccccc1OC	8.28µM*	-2.1	-0.5%	-2.0	15.5%	-0.6%
C[Se]CC[C@H](N)C(=O)O	5.6%	.	8.2%	.	.	.
Cc1cc(C#N)c(C)n1-c1cc(S(=O)(=O)N2CCOCC2)ccc1N1CCCC1	?	-1.8	?	-0.9	2.3%	.
O=C(CCCN1CCC(NC(=O)c2ccccc2)CC1)c1ccc(Cl)cc1	?	-1.8	0.0%	6.6	9.9%	1.5%
COc1ccccc1C(=O)Nc1cc2cc(Br)ccc2oc1=O	54.0%	-3.8	23.9%	8.1	-4.9%	10.1%
CCOc1ccc(NC(=S)NC(=O)/C=C/c2ccco2)cc1	-22.0%	13.2*	11.7µM*	.	12.4%	7.0%
CN1C(=O)[C@]23CC4=CC=C[C@H](O)[C@H]4N2C(=O)[C@@]1(CO)SS3	.	-4.4	.	-25.2	.	.
CCOC(=O)c1ccc(NC(=O)c2nc[nH]c2C(=O)N(C)Cc2ccccc2)cc1	?	5.7	?	-2.0	-4.0%	-0.4%
Cn1c2cc(C#N)sc2c2cnn(Cc3ccccc3F)c(=O)c21	.	-8.0	.	-13.7	.	.
Clc1ccc(CN2CCC(c3ccccc3)CC2)cc1	-15.5%	-1.3	-17.3%	18.2	-0.8%	-0.7%
COc1ccc(N2C(=O)CC(n3c(CCCCO)nc4ccccc43)C2=O)cc1 (stereo not drawn)	-1.4%	-1.8	10.4%	-17.8	-42.8%	-24.9%
COc1ccc(C(=O)Nc2ccc(C(=O)OCC(=O)c3cccc4ccccc34)cc2)cc1	?	4.3	13.1µM*	-4.1	-5.7%	11.8%
COc1cc(SC)ccc1C(=O)NCc1ccccc1	1.3%	26.0*	?	36.3*	1.8%	11.1%
CC1(C)Oc2ccc3ccc(=O)oc3c2/C(=C/Nc2cccc(O)c2)C1=O	13.1µM*	0.7	80.5%	-16.6	.	-6.9%
CCCn1cc(SCC(=O)Nc2ccc3c(c2)OCO3)c2ccccc21	?	-1.3	10.4µM*	16.7	-10.0%	-15.5%
FC(F)Oc1ccc(N=C2SCC3CCCCN23)cc1 (stereo not drawn)	79.1%	52.8*	184.5%	131.2*	-9.3%	1.0%
O=C(CC1CCCC1)Nc1nc2ccccc2[nH]1	111.6%	27.8*	1.2%	56.0	-10.1%	8.3%
CCCS(=O)(=O)N1CCC(C(=O)NCC2CCCO2)CC1 (stereo not drawn)	0.8%	-0.5	-5.6%	12.6	2.7%	5.9%
Fc1ccccc1NC(=S)NCCc1ccccc1	57.1%	39.0*	62.7%	59.4*	-18.1%	6.9%
C#CCN(CC=C)C(=O)CCc1nnc(COc2ccccc2)o1	10.2%	41.7*	1.2%	59.0*	3.3%	0.3%
CCC1(c2ccccc2)NC(=O)N(CC(=O)NC2(C#N)CCCCC2)C1=O (stereo not drawn)	-0.3%	.	7.5%	.	.	-8.6%
SMILES	Pf growth 48h	Cycloheximide cs	Pf growth 96h	Shiga toxin inh	NS1 inh	SARS PLP yeast
NNC(=O)c1ncoc1-c1ccc(Cl)cc1	53.3%	1.5	57.8%	8.9	3.2%	-1.1%
O=C(Nc1ccccc1Cl)c1cccs1	63.6%	27.4*	?	103.5*	-6.4%	3.6%
NC1=CC(=O)c2cccc3cccc1c23	2.94µM*	-3.6	0.0%	-1.8	-37.5%	-4.8%
Nn1c(SCc2ccccc2F)nnc1-c1ccncc1	22.8%	31.8*	34.6%	80.2*	5.8%	1.2%
Cc1ccc(-c2csc(N/N=C/c3ccco3)n2)c(C)c1	13.1µM*	46.2*	37.3%	62.5*	9.5%	19.9%
COc1cnn(-c2ccc(C)cc2)c(=O)c1SCc1ccccc1	54.6%	38.5*	15.9%	84.4*	-25.2%	10.0%
O=c1c2ccccc2oc2cc(NCCCn3ccnc3)ccc12	17.4%	23.8*	-95.1%	23.6*	2.2%	-11.6%
COc1ccc(C2=NO[C@@](CC(=O)O)(C(=O)Nc3ccc4c(c3)OCCO4)C2)cc1	-1.9%	30.4*	24.8%	61.6*	-0.4%	3.2%
CCOC(=O)Cc1nc2cc(Cl)ccc2o1	26.7%	-0.9	1.8%	-5.8	2.0%	-0.8%
CCc1ccccc1NC(=S)NCCSc1ccc(Cl)cc1	?	3.1	4.15µM*	-4.0	.	-27.1%
CC(=O)OCCCn1c(C)[n+](C)c2cc(Cl)c(Cl)cc21	5.22µM*	-2.1	36.5%	-1.6	-0.8%	-0.8%
COc1ccc(F)cc1S(=O)(=O)N1CCN(C(=O)c2ccco2)CC1	1.3%	-1.0	10.4µM*	-6.2	2.2%	0.1%
Cc1noc(C)c1CSCC(=O)N(C)CC(=O)Nc1ccc(Cl)cc1	24.3%	-1.1	-3.0%	-8.6	5.4%	-7.4%
CCOc1ccc(Br)cc1CNCCN1CCOCC1	-24.9%	-3.5	11.7µM*	2.7	1.8%	-6.0%
COc1ccc(NC(=O)C2CC(=O)N=C(N)S2)cc1 (stereo not drawn)	12.7%	11.1	6.8%	-6.7	4.1%	0.6%
CC1(C)Oc2ccc(C(=O)Nc3ccccc3F)cc2N(CC(=O)N2CCOCC2)C1=O	21.7%	12.4*	?	48.3	0.5%	-0.7%
O=C(NC1CCSc2ccccc21)c1cc(S(=O)(=O)N2CCOCC2)ccc1Cl (stereo not drawn)	?	.	-7.6%	.	.	2.1%
CC1CCC(NC(=O)CSc2ccc(S(=O)(=O)N(C)C)cn2)CC1 (stereo not drawn)	?	.	?	.	.	0.9%
COC(C#CCCN(C)C)(c1ccccc1)c1ccccc1	1.65µM*	-2.9	?	-7.2	-5.6%	-34.3%
O=C1OCCC/C1=C\c1ccc2c(c1)OCO2	-24.4%	5.3	-0.1%	-10.5	7.6%	-2.8%
CC(C)OC(=O)C(C(=O)C(F)(F)F)c1cc(NS(=O)(=O)c2ccc3ccccc3c2)c2ccccc2c1O (stereo not drawn)	9.28µM*	0.4	3.29µM*	10.9	27.7%	-65.0%
CC1=CN2C(=N)/C(=C/c3cn(CCCOc4ccccc4C)c4ccccc34)C(=O)N=C2S1	198.6%	66.9*	73.6%	24.3*	9.9%	0.9%
O=C(N/N=C/c1cc(Cl)ccc1O)c1cccnc1	3.29µM*	13.0*	?	25.2	-38.9%	10.6%
